What all share (assay): DAPPL (digital affinity profiling via proximity ligation, sequencing); 10 mM Tris-HCl pH 7.5, 50 mM NaCl, 1 mM DTT, 4% glycerol, room temperature, 30 min; GST-TFs on glutathione beads, 16-mer random dsDNA library, 0.1% formaldehyde crosslink after washing; high values mean tight binding
Test [1] has as its target T1, FLI1 (Homo sapiens, UniProt Q01543 1-452).
T1 sequence: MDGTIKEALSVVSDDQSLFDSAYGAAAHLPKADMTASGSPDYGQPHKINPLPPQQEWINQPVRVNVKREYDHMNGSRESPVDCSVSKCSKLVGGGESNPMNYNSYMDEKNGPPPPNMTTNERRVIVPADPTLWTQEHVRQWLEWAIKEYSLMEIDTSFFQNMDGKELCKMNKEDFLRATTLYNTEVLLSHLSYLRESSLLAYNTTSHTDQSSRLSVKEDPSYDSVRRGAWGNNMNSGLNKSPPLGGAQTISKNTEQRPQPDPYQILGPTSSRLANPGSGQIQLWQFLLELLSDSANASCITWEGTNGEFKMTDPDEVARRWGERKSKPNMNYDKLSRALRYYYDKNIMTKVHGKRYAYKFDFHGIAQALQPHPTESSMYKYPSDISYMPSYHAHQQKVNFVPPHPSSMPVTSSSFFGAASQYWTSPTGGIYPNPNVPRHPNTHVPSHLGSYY
Conditions: protein: recombinant; tags: N-terminal GST; dsDNA, one strand shown. The procedure, abridged: (§1)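 Yeast served to express human transcription factors as GST fusions, which were then captured on glutathione beads and labelled with DNA barcodes. Pooled with a tag-only sample, they were incubated with 200 nmole of a 16-mer random double-stranded DNA library for 30 min at room temperature in Tris/NaCl/DTT/glycerol buffer, washed, crosslinked with 0.1% formaldehyde, ligated by proximity, amplified by PCR and sequenced. Dividing each hexamer's read frequency for a factor by its frequency for the tag-only sample gives the binding signal.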

The target in test [2] is T2, ELK1 (Homo sapiens, UniProt P19419 1-428).
T2 sequence: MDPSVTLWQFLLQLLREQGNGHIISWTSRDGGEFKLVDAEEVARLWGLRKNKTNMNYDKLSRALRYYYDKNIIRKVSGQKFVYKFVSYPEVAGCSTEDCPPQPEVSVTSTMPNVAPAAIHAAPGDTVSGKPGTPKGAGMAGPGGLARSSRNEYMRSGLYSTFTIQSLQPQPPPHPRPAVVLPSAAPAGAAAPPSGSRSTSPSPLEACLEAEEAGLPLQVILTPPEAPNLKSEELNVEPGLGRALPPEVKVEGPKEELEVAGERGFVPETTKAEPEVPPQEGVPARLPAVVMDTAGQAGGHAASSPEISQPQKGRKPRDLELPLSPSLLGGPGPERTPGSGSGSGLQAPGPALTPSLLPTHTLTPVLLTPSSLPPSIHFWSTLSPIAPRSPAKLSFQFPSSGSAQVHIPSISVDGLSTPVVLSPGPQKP
The note with it: protein: recombinant; tags: N-terminal GST; dsDNA, one strand shown. Put shortly: as §1

In test [3] the target is T3, GABPA (Homo sapiens, UniProt Q06546 1-454).
T3 sequence: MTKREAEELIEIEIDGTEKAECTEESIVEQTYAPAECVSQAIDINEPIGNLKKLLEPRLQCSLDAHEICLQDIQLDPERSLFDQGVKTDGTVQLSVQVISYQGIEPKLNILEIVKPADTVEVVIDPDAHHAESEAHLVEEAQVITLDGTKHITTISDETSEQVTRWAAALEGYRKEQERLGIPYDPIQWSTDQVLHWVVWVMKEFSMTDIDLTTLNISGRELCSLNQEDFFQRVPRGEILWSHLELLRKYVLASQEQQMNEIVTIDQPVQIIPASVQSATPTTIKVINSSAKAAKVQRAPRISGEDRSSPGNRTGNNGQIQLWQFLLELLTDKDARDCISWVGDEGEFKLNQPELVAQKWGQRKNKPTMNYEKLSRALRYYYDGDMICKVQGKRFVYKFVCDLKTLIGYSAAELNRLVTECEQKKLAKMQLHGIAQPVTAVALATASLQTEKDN
The note with it: protein: recombinant; tags: N-terminal GST; dsDNA, one strand shown. Put shortly:
as §1

Test [4] deals with T4, ERG (Homo sapiens, UniProt P11308 1-479).
T4 sequence: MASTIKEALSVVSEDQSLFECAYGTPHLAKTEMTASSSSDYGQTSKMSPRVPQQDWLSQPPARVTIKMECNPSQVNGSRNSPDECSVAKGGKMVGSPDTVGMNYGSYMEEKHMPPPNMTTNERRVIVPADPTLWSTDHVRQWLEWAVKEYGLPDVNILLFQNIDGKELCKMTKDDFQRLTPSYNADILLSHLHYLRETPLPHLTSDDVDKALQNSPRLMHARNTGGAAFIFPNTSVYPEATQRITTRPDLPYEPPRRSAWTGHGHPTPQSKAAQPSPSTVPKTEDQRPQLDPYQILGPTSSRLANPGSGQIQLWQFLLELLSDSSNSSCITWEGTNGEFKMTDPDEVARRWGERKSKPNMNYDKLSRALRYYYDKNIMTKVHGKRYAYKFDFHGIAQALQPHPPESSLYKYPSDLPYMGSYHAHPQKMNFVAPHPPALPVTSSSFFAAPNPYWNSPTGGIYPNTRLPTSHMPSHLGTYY
Conditions: protein: recombinant; tags: N-terminal GST; dsDNA, one strand shown. Put shortly: as §1

Test [5] addresses ELF1 (Homo sapiens, UniProt P32519 1-619). Conditions: protein: recombinant; tags: N-terminal GST; dsDNA, one strand shown. Put shortly: as §1
Test [6] has as its target T5, EHF (Homo sapiens, UniProt Q9NZC4 1-300).
T5 sequence: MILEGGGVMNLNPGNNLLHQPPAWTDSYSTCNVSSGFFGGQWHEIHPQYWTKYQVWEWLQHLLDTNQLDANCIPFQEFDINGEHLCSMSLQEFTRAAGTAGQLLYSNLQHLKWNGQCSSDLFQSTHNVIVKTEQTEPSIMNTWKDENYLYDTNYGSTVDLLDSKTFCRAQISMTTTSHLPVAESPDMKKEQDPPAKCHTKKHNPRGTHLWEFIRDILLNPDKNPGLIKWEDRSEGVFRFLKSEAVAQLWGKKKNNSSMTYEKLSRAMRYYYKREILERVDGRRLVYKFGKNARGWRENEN
Conditions: protein: recombinant; tags: N-terminal GST; dsDNA, one strand shown. Put shortly:
as §1

The target of test [7] is SPI1 (Homo sapiens, UniProt P17947 1-270). Conditions: protein: recombinant; tags: N-terminal GST; dsDNA, one strand shown. The procedure, abridged: as §1
For test [8], the target named is SPIB (Homo sapiens, UniProt Q01892 1-262). The note with it: protein: recombinant; tags: N-terminal GST; dsDNA, one strand shown. The procedure, abridged:
as §1

The target in test [9] is T6, ELK3 (Homo sapiens, UniProt P41970 1-407).
T6 sequence: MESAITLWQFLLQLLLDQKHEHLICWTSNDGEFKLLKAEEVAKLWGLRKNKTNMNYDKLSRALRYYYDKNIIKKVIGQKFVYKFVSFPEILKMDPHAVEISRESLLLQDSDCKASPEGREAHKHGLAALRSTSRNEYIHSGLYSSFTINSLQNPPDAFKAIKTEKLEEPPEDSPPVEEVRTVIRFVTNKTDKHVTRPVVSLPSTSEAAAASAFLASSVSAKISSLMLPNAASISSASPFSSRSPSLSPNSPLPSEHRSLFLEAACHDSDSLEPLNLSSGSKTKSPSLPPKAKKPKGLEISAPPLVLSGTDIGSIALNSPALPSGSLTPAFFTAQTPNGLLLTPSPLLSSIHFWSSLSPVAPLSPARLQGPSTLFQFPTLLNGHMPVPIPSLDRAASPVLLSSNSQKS
The note with it: protein: recombinant; tags: N-terminal GST; dsDNA, one strand shown. Put shortly:
as §1

Test [10] addresses T7, FEV (Homo sapiens, UniProt Q99581 1-238).
T7 sequence: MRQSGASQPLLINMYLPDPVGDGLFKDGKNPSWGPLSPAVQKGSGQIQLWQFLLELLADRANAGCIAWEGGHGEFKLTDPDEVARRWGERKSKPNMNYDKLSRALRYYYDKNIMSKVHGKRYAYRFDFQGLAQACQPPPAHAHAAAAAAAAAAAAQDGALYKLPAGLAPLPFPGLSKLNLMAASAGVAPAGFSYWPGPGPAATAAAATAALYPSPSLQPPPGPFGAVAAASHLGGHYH
Conditions: protein: recombinant; tags: N-terminal GST; dsDNA, one strand shown. The procedure, abridged:
as §1

Test [11] deals with ETV5 (Homo sapiens, UniProt P41161 1-510). Conditions: protein: recombinant; tags: N-terminal GST; dsDNA, one strand shown. The procedure, abridged: as §1
ETV5, sequence (P41161 whole entry): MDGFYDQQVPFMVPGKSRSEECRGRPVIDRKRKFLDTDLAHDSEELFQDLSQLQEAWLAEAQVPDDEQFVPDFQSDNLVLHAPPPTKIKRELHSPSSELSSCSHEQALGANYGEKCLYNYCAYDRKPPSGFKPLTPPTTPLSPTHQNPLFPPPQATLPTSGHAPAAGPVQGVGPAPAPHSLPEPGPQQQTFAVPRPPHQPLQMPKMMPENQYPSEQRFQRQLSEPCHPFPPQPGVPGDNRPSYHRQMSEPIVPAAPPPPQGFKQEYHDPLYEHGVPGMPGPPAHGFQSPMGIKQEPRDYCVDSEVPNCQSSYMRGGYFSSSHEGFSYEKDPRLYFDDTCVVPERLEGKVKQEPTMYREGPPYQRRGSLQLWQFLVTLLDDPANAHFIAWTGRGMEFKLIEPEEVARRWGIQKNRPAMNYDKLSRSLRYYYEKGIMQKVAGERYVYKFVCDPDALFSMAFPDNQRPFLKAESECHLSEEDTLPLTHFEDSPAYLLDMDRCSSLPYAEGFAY
Test [12] concerns the target HSF1 (Homo sapiens, UniProt Q00613 1-529). The note with it: protein: recombinant; tags: N-terminal GST; chain copies: 3; dsDNA, one strand shown. The procedure, abridged: as §1
Test [13] deals with T8, SPIC (Homo sapiens, UniProt Q8N5J4 1-248).
T8 sequence: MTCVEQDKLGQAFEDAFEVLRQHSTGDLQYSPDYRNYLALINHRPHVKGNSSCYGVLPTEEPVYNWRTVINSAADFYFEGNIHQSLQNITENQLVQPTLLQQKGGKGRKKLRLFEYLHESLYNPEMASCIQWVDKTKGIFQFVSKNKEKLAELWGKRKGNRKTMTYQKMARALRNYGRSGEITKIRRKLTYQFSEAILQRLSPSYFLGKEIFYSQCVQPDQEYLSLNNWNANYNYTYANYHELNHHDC
Conditions: protein: recombinant; tags: N-terminal GST; dsDNA, one strand shown. The procedure, abridged: as §1

In test [14] the target is ELF4 (Homo sapiens, UniProt Q99607 1-663). The note with it: protein: recombinant; tags: N-terminal GST; dsDNA, one strand shown. The procedure, abridged:
as §1

Test [15] deals with T9, ELK4 (Homo sapiens, UniProt P28324-2 1-405).
T9 sequence: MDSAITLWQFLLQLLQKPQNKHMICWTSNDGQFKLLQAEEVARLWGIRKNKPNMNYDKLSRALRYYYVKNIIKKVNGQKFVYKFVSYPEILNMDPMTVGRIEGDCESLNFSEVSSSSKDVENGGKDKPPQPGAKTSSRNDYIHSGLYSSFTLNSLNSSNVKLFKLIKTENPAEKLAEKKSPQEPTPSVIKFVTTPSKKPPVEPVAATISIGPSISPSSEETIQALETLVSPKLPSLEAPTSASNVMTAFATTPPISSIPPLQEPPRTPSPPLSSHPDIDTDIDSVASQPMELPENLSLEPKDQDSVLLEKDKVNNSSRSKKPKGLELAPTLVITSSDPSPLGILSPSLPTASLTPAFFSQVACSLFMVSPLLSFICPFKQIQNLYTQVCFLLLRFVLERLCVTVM
The note with it: protein: recombinant; tags: N-terminal GST; dsDNA, one strand shown. The procedure, abridged: as §1

Test [16] addresses T10, ETV2 (Homo sapiens, UniProt O00321 1-342).
T10 sequence: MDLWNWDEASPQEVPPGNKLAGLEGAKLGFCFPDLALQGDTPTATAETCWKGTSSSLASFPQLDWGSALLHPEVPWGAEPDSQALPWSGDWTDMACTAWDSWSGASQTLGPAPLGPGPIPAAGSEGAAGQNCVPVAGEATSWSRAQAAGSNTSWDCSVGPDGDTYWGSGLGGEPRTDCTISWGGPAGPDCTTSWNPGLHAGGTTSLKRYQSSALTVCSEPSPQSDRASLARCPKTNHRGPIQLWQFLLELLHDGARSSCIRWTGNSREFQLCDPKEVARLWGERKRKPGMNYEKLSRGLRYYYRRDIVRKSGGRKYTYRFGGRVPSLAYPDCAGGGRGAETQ
Conditions: protein: recombinant; tags: N-terminal GST; dsDNA, one strand shown. The procedure, abridged: as §1

For test [17], the target named is T11, ELF3 (Homo sapiens, UniProt P78545 1-371).
T11 sequence: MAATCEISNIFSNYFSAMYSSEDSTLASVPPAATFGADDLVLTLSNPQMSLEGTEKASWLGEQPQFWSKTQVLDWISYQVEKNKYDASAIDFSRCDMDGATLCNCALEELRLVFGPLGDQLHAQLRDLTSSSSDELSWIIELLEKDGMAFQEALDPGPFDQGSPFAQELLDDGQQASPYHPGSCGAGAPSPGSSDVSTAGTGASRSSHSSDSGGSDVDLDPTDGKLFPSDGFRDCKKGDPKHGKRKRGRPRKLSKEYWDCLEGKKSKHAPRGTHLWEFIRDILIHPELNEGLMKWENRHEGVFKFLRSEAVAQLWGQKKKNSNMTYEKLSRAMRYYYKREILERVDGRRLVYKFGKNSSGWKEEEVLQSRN
The note with it: protein: recombinant; tags: N-terminal GST; dsDNA, one strand shown. Put shortly: as §1

Test [18] has as its target CRX (Homo sapiens, UniProt O43186 1-299). The note with it: protein: recombinant; tags: N-terminal GST; dsDNA, one strand shown. The procedure, abridged:
as §1

Test [19] deals with ETV1 (Homo sapiens, UniProt P50549 1-477). The note with it: protein: recombinant; tags: N-terminal GST; dsDNA, one strand shown. The procedure, abridged:
as §1

ETV1, sequence (P50549 whole entry): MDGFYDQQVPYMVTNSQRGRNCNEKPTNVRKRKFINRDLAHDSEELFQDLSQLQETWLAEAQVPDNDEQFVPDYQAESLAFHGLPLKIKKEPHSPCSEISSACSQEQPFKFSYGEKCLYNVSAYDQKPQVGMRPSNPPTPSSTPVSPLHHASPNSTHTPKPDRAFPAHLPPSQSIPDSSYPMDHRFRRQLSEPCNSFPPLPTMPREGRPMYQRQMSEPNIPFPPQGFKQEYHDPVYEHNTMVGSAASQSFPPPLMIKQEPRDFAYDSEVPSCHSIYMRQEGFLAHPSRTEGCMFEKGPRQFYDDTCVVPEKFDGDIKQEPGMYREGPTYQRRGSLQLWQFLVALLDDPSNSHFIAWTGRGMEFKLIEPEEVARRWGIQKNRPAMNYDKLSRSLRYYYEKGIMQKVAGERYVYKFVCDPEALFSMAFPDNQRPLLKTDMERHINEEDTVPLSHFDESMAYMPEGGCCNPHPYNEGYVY
HSF1, sequence (Q00613 whole entry): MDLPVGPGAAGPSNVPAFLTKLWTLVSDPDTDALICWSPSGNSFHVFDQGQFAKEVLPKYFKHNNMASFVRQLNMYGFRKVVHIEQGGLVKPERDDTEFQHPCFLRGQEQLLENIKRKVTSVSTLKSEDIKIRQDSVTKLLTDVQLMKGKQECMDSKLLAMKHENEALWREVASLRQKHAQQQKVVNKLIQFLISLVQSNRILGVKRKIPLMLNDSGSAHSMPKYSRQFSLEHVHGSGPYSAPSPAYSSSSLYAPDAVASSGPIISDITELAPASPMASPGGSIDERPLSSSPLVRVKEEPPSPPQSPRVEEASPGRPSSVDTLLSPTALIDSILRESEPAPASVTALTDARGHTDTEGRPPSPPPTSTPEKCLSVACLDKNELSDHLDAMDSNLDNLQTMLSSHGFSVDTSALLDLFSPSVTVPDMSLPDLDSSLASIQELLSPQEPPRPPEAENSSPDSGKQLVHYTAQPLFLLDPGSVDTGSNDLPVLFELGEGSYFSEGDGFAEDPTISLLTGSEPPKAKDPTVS
SPIB, sequence (Q01892 whole entry): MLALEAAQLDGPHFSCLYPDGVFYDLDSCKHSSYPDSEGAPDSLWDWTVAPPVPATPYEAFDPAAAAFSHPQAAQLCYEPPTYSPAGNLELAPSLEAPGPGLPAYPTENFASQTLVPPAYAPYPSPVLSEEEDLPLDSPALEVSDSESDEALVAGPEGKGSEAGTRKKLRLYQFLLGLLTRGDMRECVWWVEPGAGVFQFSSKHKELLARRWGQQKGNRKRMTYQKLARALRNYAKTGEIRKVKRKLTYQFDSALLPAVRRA
ELF4, sequence (Q99607 whole entry): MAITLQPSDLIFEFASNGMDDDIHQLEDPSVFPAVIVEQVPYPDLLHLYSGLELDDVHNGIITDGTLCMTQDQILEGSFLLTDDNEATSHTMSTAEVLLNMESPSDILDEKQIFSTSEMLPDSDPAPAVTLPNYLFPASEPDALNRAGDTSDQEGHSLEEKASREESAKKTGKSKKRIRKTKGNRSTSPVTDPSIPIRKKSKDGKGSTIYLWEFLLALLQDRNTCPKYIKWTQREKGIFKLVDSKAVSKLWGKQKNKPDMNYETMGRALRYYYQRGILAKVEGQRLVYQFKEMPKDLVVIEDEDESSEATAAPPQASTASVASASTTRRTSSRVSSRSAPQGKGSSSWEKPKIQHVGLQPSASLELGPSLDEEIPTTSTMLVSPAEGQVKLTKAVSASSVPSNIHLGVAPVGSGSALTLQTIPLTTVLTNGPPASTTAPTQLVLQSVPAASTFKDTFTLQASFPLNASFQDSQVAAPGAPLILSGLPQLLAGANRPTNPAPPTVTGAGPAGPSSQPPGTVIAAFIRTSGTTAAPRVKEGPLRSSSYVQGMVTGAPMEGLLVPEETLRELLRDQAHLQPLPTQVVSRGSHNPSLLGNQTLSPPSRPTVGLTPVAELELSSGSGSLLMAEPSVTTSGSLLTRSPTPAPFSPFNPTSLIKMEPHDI
ELF1, sequence (P32519 whole entry): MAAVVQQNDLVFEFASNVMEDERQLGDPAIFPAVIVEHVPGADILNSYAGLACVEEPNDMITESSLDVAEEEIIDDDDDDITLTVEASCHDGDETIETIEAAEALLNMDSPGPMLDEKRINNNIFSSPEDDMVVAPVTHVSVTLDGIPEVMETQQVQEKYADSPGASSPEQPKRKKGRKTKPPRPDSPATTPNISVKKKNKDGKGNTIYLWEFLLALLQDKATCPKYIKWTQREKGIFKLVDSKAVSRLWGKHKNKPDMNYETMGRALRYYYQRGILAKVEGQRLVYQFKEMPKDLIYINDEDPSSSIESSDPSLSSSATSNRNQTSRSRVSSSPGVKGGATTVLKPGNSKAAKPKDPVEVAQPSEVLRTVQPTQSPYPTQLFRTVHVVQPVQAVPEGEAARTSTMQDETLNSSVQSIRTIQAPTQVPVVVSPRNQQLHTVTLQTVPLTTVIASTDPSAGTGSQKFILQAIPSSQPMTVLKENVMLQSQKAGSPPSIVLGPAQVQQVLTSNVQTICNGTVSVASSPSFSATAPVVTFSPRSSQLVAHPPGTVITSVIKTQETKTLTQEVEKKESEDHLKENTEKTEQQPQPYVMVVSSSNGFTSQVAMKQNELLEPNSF
CRX, sequence (O43186 whole entry): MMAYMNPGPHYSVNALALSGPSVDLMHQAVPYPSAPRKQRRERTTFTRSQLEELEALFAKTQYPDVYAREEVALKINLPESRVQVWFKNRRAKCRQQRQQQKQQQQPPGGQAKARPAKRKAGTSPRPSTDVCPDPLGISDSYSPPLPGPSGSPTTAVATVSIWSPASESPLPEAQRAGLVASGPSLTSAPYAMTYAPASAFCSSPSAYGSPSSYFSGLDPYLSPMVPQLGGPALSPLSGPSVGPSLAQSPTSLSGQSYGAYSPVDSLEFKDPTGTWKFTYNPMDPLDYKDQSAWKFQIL

As to GTTAAT, the binding signal is 1.14 fold enrichment (6-mer frequency, TF over GST control) in test [1]; 1.19 fold enrichment (6-mer frequency, TF over GST control) in test [2]; 1.06 fold enrichment (6-mer frequency, TF over GST control) in test [3]; 1.1 fold enrichment (6-mer frequency, TF over GST control) in test [4]; 1.03 fold enrichment (6-mer frequency, TF over GST control) in test [5]; 1.16 fold enrichment (6-mer frequency, TF over GST control) in [6]. Further, the binding signal in [7] was 1.1 fold enrichment (6-mer frequency, TF over GST control); in [8], 1.15 fold enrichment (6-mer frequency, TF over GST control); in test [9], 1.12 fold enrichment (6-mer frequency, TF over GST control); in [10], 1.08 fold enrichment (6-mer frequency, TF over GST control); in test [11], 1.17 fold enrichment (6-mer frequency, TF over GST control); in test [12], 1.6 fold enrichment (6-mer frequency, TF over GST control). The binding signal in test [13] was 1.11 fold enrichment (6-mer frequency, TF over GST control); in test [14] it was 1.14 fold enrichment (6-mer frequency, TF over GST control); in test [15] it was 1.05 fold enrichment (6-mer frequency, TF over GST control); in [16] it was 1.18 fold enrichment (6-mer frequency, TF over GST control); in test [17], 1.09 fold enrichment (6-mer frequency, TF over GST control); in test [18], 2.41 fold enrichment (6-mer frequency, TF over GST control). Further, in [19], the binding signal was 1 fold enrichment (6-mer frequency, TF over GST control).

(Values after article PMC7862700, “An all-to-all approach to the identification of sequence-specific readers for epigenetic DNA modifications on cytosine”.)
